Data on 37 compounds can be found in PubChem BioAssay (NCI).

Where “and” joins values, the source holds several entries; their conditions need not be identical. Equal values may be shown once. Compounds without any hit were thinned out: in the full panel of roughly 83,000, 20% have a hit.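 Compound tested at a single concentration for 48 hours in 96-well plates; a percent growth value below 10 was scored as active.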 Unmarked numbers belong to inactive results. Calls of active or inactive are those of the source.

For one assay, the system named is MCF7 breast. Description: NCI-60 one-dose screen, 48 h (100 = growth as untreated, 0 = no growth, -100 = all killed). The conditions noted are these: 10 µM unless noted.
Take `Cc1ccc(Cl)cc1NC(=O)N/C(N)=N/c1nc2ccccc2s1`: the growth is 4.25% (active).

Turning to `COc1ccc(N=Nc2c(N)nn3c(N)c(C#N)c(-c4ccccc4)nc23)cc1`, the growth was 14.5%.

Turning to `Cc1cccc(/C=C/c2ccc(NC(=S)NCCCCN(C)C)cc2)c1`, the growth is -73.7% (active).

In the case of `COc1ccc(-c2cc(-c3ccccc3)c(C#N)c(=O)[nH]2)cc1S(N)(=O)=O`, the growth is 103%.

`CC(C)(C)OC(=O)N1C/C(=C\c2ccc(F)cc2)C(=O)/C(=C/c2ccc(F)cc2)C1`: the growth is -66.5% (active).

On to `COc1cc(C=O)ccc1Oc1nc(Nc2ccc(F)cc2)nc(N(C)C)n1`, for which the growth was 53.2% and 45.4%.

For `N#Cc1c(-c2ccc(F)cc2)nc(SCc2ccc(F)cc2)nc1N1CCNCC1`, the growth was -90.5% (active).

In the case of `COc1ccc(-c2nc3ccc(-c4nnc(SCc5ccccc5)o4)cc3[nH]2)cc1OC`, the growth was 21.7%.

As for `COc1cccc(NC(=O)c2ccc(NC(=O)CCl)s2)c1`, the growth is 5.63% (active).

`COc1ccc(/C=C/C(=O)c2ccc(S(=O)(=O)NCCNc3nc(N(C)C)nc(N4CCOCC4)n3)cc2)cc1`: the growth is 11.8%.

As for `COc1ccc(S(=O)(=O)Nc2ccc(-c3ccc4c(c3)NC(=O)/C4=C\c3ccc[nH]3)cc2)cc1OC`, the growth was -39% (active).

In the case of `C=CCSc1nnc(-c2ccc(-c3nc4ccc(Cl)cc4[nH]3)cc2)o1`, the growth was 25.1%.

Consider `COc1cccc(-c2ccc(/C=N/NC(=O)c3[nH]c4ccc(Br)cc4c3-c3ccccc3)s2)c1`, for which the growth was 1.38% (active).

With `Nc1nn2c(-c3cc4cc(Br)ccc4oc3=O)ccnc2c1N=Nc1ccc(Br)cc1`, the growth is 39.5%.

In the case of `COc1cc(/C=C/C(=O)c2cnn(-c3cc(=O)[nH]c4ccccc34)c2C)cc(OC)c1OC`, the growth was 10.8%.

As for `COc1ccc(-c2nc3ccc(-c4nnc(SCC(=O)Nc5ccc(/C(C)=N\O)cc5)o4)cc3[nH]2)cc1`, the growth was 37%.

Consider `CCOC(=O)c1ccc(NC(=S)NC(=O)c2cccc(NC(=O)c3ccc(C)cc3)c2)cc1`, for which the growth is 64.2%.

Take `Cn1cc(-c2cc(N)n3nc(-c4c[nH]c5ccccc45)cc3n2)c2cc(F)ccc21`: the growth was -7.62% (active).

For the compound `COC(=O)c1ccc(-c2c(-c3ccccc3)c(F)c3oc(C(=O)OC)c(N)c3c2-c2ccccc2)cc1`, the growth is 75.6%.

Regarding `COc1ccc(-c2cc(C(=O)OCc3ccc(Br)cc3)nn2-c2ccc(S(C)(=O)=O)cc2)cc1OC`, the growth was 72.1%.

Take `COc1ccc2ccccc2c1/C=C1\SC(=Nc2ccc(O)cc2)NC1=O`: the growth is 9.63% (active).

For `COc1ccc2[nH]c(O)c(N=Nc3nc(-c4ccc(C#N)cc4)cs3)c2c1`, the growth is 69.8%.

In the case of `Cc1ccc(C(C)C)cc1Oc1cccc(-c2c(-c3ccc(C(F)(F)F)cc3)ncn2C2CCNCC2)n1`, the growth is -85.3% (active).

For the compound `Cc1cc(C2(c3cc(C)c(OCC(O)CNc4c(C)n(C)n(-c5ccccc5)c4=O)cc3C(C)C)OC(=O)c3ccccc32)c(C(C)C)cc1OCC(O)CNc1c(C)n(C)n(-c2ccccc2)c1=O` (stereo unspecified), the growth is 15.9%.

Another assay deals with HCT-116 colon. The assay is described as above. The conditions noted are these: 10 µM unless noted.
Take `O=C(COc1ccc(/C=C2/C(=O)Nc3ccc(Cl)cc32)cc1)Nc1ccc(Br)cc1`: the growth was -64% (active).

Regarding `CCCCNc1ccc2c3c(cccc13)C(=O)N(NCC(O)COc1ccc3c(C)cc(=O)oc3c1)C2=O` (stereo unspecified), the growth was 91.9%.

On to `COc1ccc(C(=O)c2c(N)c(C#N)cn2-c2ccc([N+](=O)[O-])cc2)cc1`, for which the growth is 106%.

`C=CC(=O)N1CCN(c2ccc3nc4c(nc3c2C(F)(F)F)C(=O)c2ncccc2C4=O)CC1`: the growth is -25.7% (active).

Consider `NC(=O)c1ccc(-c2ccc3ncnc(N4CCc5cc(F)c(Cl)cc54)c3c2)cn1`, for which the growth is 63.6%.

Regarding `Cc1ccc2nc(NC(=O)Nc3cccc(Cl)c3)sc2c1`, the growth was 94.7%.

As to `O=C(c1ccc(Cl)cc1)C1[C@H](c2ccccc2Cl)[C@@H](c2ccccc2)NC12C(=O)Nc1ccccc12` (stereo partly specified), the growth is -91.3% (active).

On to `CCCn1c(NC(=O)c2cccc(C(N)=O)c2)nc2ccc(CN3CCCCC3)cc21`, for which the growth is 6.73% (active).

For the compound `S=C(NCCc1ccccc1)Nc1ccc(OCc2nc3ccc(Cl)cc3[nH]2)cc1`, the growth was 18.9%.

Consider `Cc1ccc(Cl)cc1NC(=O)Nc1nc2ccc([N+](=O)[O-])cc2s1`, for which the growth was -37.7% (active).

Consider `C[C@@H]1CN(c2ccc3ncc(C#Cc4cncc(C(=O)Nc5ccc(CN6CCN(C)CC6)c(C(F)(F)F)c5)c4)n3n2)C[C@@H](C)O1`, for which the growth is -23.5% (active).

Take `O=C1C=CC(=CC=C2N(Cc3ccc4ccccc4c3)c3ccccc3N2Cc2ccc3ccccc3c2)C=C1`: the growth was 10.7% and 14.7%.

Take `CNS(=O)(=O)N1CCc2c(Br)c3c(c(OC)c2C1CCc1ccccc1)OCO3` (stereo unspecified): the growth was -16.8% (active).

`Cc1ccc(Cl)cc1NC(=O)N/C(N)=N/c1nc2ccccc2s1`: the growth is -51.9% (active).

In the case of `COc1ccc(N=Nc2c(N)nn3c(N)c(C#N)c(-c4ccccc4)nc23)cc1`, the growth is 20.2%.

For the compound `Cc1cccc(/C=C/c2ccc(NC(=S)NCCCCN(C)C)cc2)c1`, the growth was -45.1% (active).

As for `COc1ccc(-c2cc(-c3ccccc3)c(C#N)c(=O)[nH]2)cc1S(N)(=O)=O`, the growth is 103%.

In the case of `CC(C)(C)OC(=O)N1C/C(=C\c2ccc(F)cc2)C(=O)/C(=C/c2ccc(F)cc2)C1`, the growth was -81.5% (active).

In the case of `COc1cc(C=O)ccc1Oc1nc(Nc2ccc(F)cc2)nc(N(C)C)n1`, the growth is 64.9% and 20.3%.

Turning to `N#Cc1c(-c2ccc(F)cc2)nc(SCc2ccc(F)cc2)nc1N1CCNCC1`, the growth is -99.3% (active).

With `COc1ccc(-c2nc3ccc(-c4nnc(SCc5ccccc5)o4)cc3[nH]2)cc1OC`, the growth is 8.42% (active).

Take `COc1cccc(NC(=O)c2ccc(NC(=O)CCl)s2)c1`: the growth was -27.4% (active).

As for `COc1ccc(/C=C/C(=O)c2ccc(S(=O)(=O)NCCNc3nc(N(C)C)nc(N4CCOCC4)n3)cc2)cc1`, the growth is -9.23% (active).

As to `COc1ccc(S(=O)(=O)Nc2ccc(-c3ccc4c(c3)NC(=O)/C4=C\c3ccc[nH]3)cc2)cc1OC`, the growth was 19%.

On to `C=CCSc1nnc(-c2ccc(-c3nc4ccc(Cl)cc4[nH]3)cc2)o1`, for which the growth is 29.5%.

For `COc1cccc(-c2ccc(/C=N/NC(=O)c3[nH]c4ccc(Br)cc4c3-c3ccccc3)s2)c1`, the growth was -27.5% (active).

Turning to `Nc1nn2c(-c3cc4cc(Br)ccc4oc3=O)ccnc2c1N=Nc1ccc(Br)cc1`, the growth was 16.2%.

In the case of `COc1cc(/C=C/C(=O)c2cnn(-c3cc(=O)[nH]c4ccccc34)c2C)cc(OC)c1OC`, the growth is 5.92% (active).

For `COc1ccc(-c2nc3ccc(-c4nnc(SCC(=O)Nc5ccc(/C(C)=N\O)cc5)o4)cc3[nH]2)cc1`, the growth is 70.5%.

With `CCOC(=O)c1ccc(NC(=S)NC(=O)c2cccc(NC(=O)c3ccc(C)cc3)c2)cc1`, the growth was 49.1%.

As to `Cn1cc(-c2cc(N)n3nc(-c4c[nH]c5ccccc45)cc3n2)c2cc(F)ccc21`, the growth is -71.3% (active).

For the compound `COC(=O)c1ccc(-c2c(-c3ccccc3)c(F)c3oc(C(=O)OC)c(N)c3c2-c2ccccc2)cc1`, the growth is 84.3%.

On to `COc1ccc(-c2cc(C(=O)OCc3ccc(Br)cc3)nn2-c2ccc(S(C)(=O)=O)cc2)cc1OC`, for which the growth was 83.4%.

As for `COc1ccc2ccccc2c1/C=C1\SC(=Nc2ccc(O)cc2)NC1=O`, the growth is 2.32% (active).

As to `COc1ccc2[nH]c(O)c(N=Nc3nc(-c4ccc(C#N)cc4)cs3)c2c1`, the growth was 31.8%.

`Cc1ccc(C(C)C)cc1Oc1cccc(-c2c(-c3ccc(C(F)(F)F)cc3)ncn2C2CCNCC2)n1`: the growth is -94.3% (active).

Consider `Cc1cc(C2(c3cc(C)c(OCC(O)CNc4c(C)n(C)n(-c5ccccc5)c4=O)cc3C(C)C)OC(=O)c3ccccc32)c(C(C)C)cc1OCC(O)CNc1c(C)n(C)n(-c2ccccc2)c1=O` (stereo unspecified), for which the growth is 5.4% (active).
